PubChem BioAssay (NCI)
This is part of a sample that, as a whole, favours compounds with a hit. Of some 83,000 tested, about 20% had one in any assay.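 48-hour exposure, single concentration, 96-well plates; percent growth endpoint where 0 means no net growth. Active: below 10.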 The source made the active and inactive calls.

Tests used:
Assay in all cases: NCI-60 one-dose screen, 48 h (100 = growth as untreated, 0 = no growth, -100 = all killed)
Details in all cases: 10 µM unless noted
SK-MEL-2 melanoma = test system: SK-MEL-2 melanoma
EKVX NSCLC = test system: EKVX NSCLC
SN12C renal = test system: SN12C renal
UO-31 renal = test system: UO-31 renal
TK-10 renal = test system: TK-10 renal
ACHN renal = test system: ACHN renal
CAKI-1 renal = test system: CAKI-1 renal
A498 renal = test system: A498 renal
CCRF-CEM leukemia = test system: CCRF-CEM leukemia
MOLT-4 leukemia = test system: MOLT-4 leukemia

Measured: growth

COc1ccc(/C=N/NC(=O)CSc2nc(-c3cnccn3)cc(-c3cccs3)c2C#N)cc1
inactive: SK-MEL-2 melanoma 89% | EKVX NSCLC 78.2% | SN12C renal 64% | UO-31 renal 101% | TK-10 renal 98.7% | ACHN renal 74% | CAKI-1 renal 48.3% | A498 renal 79% | CCRF-CEM leukemia 86.1% | MOLT-4 leukemia 73.8%

Cc1ccc(CSC2=C(Cl)CN(c3ccc(Cl)cc3)C2=O)cc1
inactive: SK-MEL-2 melanoma 104% | EKVX NSCLC 104% | SN12C renal 104% | UO-31 renal 78.6% | TK-10 renal 115% | ACHN renal 107% | CAKI-1 renal 94.5% | A498 renal 113% | CCRF-CEM leukemia 106% | MOLT-4 leukemia 110%

COc1cc(/C=N\NC(=O)c2ccc3nc(-c4ccc(Br)cc4)[nH]c3c2)cc(OC)c1OC
inactive: SK-MEL-2 melanoma 60.2% | EKVX NSCLC 78.2% | SN12C renal 63.4% | UO-31 renal 72.3% | TK-10 renal 58.9% | ACHN renal 60.9% | CAKI-1 renal 33.2% | A498 renal 20.8% | CCRF-CEM leukemia 25.8% | MOLT-4 leukemia 31.6%

Cn1c(SCC(=O)c2ccc(Br)cc2)nc2ccccc2c1=O
inactive: SK-MEL-2 melanoma 102% | EKVX NSCLC 82.2% | SN12C renal 96.6% | UO-31 renal 75.9% | TK-10 renal 117% | ACHN renal 96.1% | CAKI-1 renal 85.4% | A498 renal 92.7% | CCRF-CEM leukemia 91.9% | MOLT-4 leukemia 99%

N#Cc1nc(-c2ccccc2)oc1N1CCC(C2(C(F)(F)F)N=N2)CC1
inactive: SK-MEL-2 melanoma 97.8% | EKVX NSCLC 92.1% | SN12C renal 119% | UO-31 renal 82% | TK-10 renal 116% | ACHN renal 102% | CAKI-1 renal 84.8% | A498 renal 85.4% | CCRF-CEM leukemia 102% | MOLT-4 leukemia 101%

C#C[C@]1(O)CC[C@H]2[C@@H]3CC=C4c5sc(N6CCN(C)CC6)nc5CC[C@]4(C)[C@H]3CC[C@@]21C
active: CCRF-CEM leukemia -8.52% | MOLT-4 leukemia 1.27%
inactive: SK-MEL-2 melanoma 36.8% | EKVX NSCLC 68.5% | SN12C renal 76.6% | UO-31 renal 77.2% | TK-10 renal 100% | ACHN renal 47.2% | CAKI-1 renal 54.2% | A498 renal 86%

CCCCCc1ccc(S(=O)(=O)Nc2cc(-c3csc(N)n3)ccc2OC)cc1
inactive: SK-MEL-2 melanoma 112% | EKVX NSCLC 86.4% | SN12C renal 89.2% | UO-31 renal 53.5% | TK-10 renal 113% | ACHN renal 98% | CAKI-1 renal 88.4% | A498 renal 96.6% | CCRF-CEM leukemia 57.4% | MOLT-4 leukemia 78.6%

Cc1cc(Br)ccc1-n1cc(C#N)c(N)c1C(=O)c1ccc(Br)cc1
inactive: SK-MEL-2 melanoma 108% | EKVX NSCLC 97.8% | SN12C renal 110% | UO-31 renal 80.1% | TK-10 renal 87% | ACHN renal 97.2% | CAKI-1 renal 91.6% | A498 renal 114% | CCRF-CEM leukemia 96.6% | MOLT-4 leukemia 108%

COc1cc2c3c(cc4c5c(ccc4c3c1OC)OCO5)N(CCN(C)C)C2=O
active: SK-MEL-2 melanoma -44.5% | EKVX NSCLC -22% | SN12C renal -5.44% | UO-31 renal -53.9% | TK-10 renal -4.01% | ACHN renal -51.4% | CAKI-1 renal -26.6% | A498 renal -77.6% | CCRF-CEM leukemia 1.57% | MOLT-4 leukemia 3.85%

CCN(CC)c1ccc(/C=N/NC(=O)c2ccc(S(N)(=O)=O)cc2)c(O)c1
inactive: SK-MEL-2 melanoma 47.2% | EKVX NSCLC 15.9% | SN12C renal 28.3% | TK-10 renal 37.4% | ACHN renal 14.8% | CAKI-1 renal 22.1% | A498 renal 24% | MOLT-4 leukemia 11.2%
active: UO-31 renal 7.5% | CCRF-CEM leukemia 9.4%

Oc1[nH]c2ccc(Cl)cc2c1N=Nc1nc(N=Nc2c(O)[nH]c3ccc(Cl)cc23)nc(N2CCOCC2)n1
inactive: SK-MEL-2 melanoma 65.3% | EKVX NSCLC 85.2% | SN12C renal 43.9% | UO-31 renal 78.7% | TK-10 renal 118% | ACHN renal 74.5% | CAKI-1 renal 72% | A498 renal 21.6% | CCRF-CEM leukemia 20.3% | MOLT-4 leukemia 62.5%

O=C1[C@@H]2Cc3c([nH]c4ccccc34)[C@H](c3ccc(Cl)cc3)N2C(=O)CN1C1CCN(Cc2ccccc2)CC1
inactive: SK-MEL-2 melanoma 82.3% | EKVX NSCLC 47.1% | SN12C renal 46.4% | UO-31 renal 26.3% | TK-10 renal 81% | ACHN renal 49.4% | CAKI-1 renal 27.3% | A498 renal 57.5% | CCRF-CEM leukemia 36.7% | MOLT-4 leukemia 27%

NC1=NC2(CCCC2)N(c2ccc(S(=O)(=O)Nc3nccs3)cc2)C(N)=N1
inactive: SK-MEL-2 melanoma 116% | EKVX NSCLC 98.7% | SN12C renal 102% | UO-31 renal 83.6% | TK-10 renal 104% | ACHN renal 103% | CAKI-1 renal 93.6% | A498 renal 120% | CCRF-CEM leukemia 95.9% | MOLT-4 leukemia 102%

COCCOc1ccc2ncc(C#Cc3cncc(C(=O)Nc4ccc(CN5CCN(C)CC5)c(C(F)(F)F)c4)c3)n2n1
active: SK-MEL-2 melanoma -82.7% | UO-31 renal 2.58% | ACHN renal 4.87% | CAKI-1 renal 1.32% | A498 renal -50.4%
inactive: EKVX NSCLC 33.6% | SN12C renal 10.2% | TK-10 renal 14.3% | CCRF-CEM leukemia 11.7% | MOLT-4 leukemia 13.2%

O=S(=O)(NCCCNc1nccc(-c2[nH]c(-c3ccccc3)nc2-c2ccc(F)c(O)c2)n1)c1ccccc1
inactive: SK-MEL-2 melanoma 31.6% | EKVX NSCLC 102% | SN12C renal 107% | UO-31 renal 144% | TK-10 renal 154% | ACHN renal 95.4% | CAKI-1 renal 105% | A498 renal 114% | CCRF-CEM leukemia 47.9% | MOLT-4 leukemia 51.3%

C=C(C)[C@@H]1CC[C@]2(C(=O)NC3CCCCC3)CC[C@]3(C)[C@H](CC[C@@H]4[C@@]5(C)CC[C@H](N)C(C)(C)[C@@H]5CC[C@]43C)[C@@H]12
inactive: SK-MEL-2 melanoma 105% | EKVX NSCLC 90.7% | SN12C renal 102% | UO-31 renal 80.4% | TK-10 renal 124% | ACHN renal 104% | CAKI-1 renal 65.4% | A498 renal 118% | CCRF-CEM leukemia 79.4% | MOLT-4 leukemia 64.5%

Cn1cc(-c2nn3cc(-c4ccncc4)nc3s2)c2cc(Br)ccc21
inactive: SK-MEL-2 melanoma 75.2% | EKVX NSCLC 45.7% | SN12C renal 67.7% | UO-31 renal 39.3% | TK-10 renal 113% | ACHN renal 68.9% | CAKI-1 renal 56.5% | A498 renal 81.4% | CCRF-CEM leukemia 29.7% | MOLT-4 leukemia 12.9%

C#CCOc1cccc(/C(N)=N/C(N)=N/c2nc3ccccc3s2)c1
inactive: SK-MEL-2 melanoma 103% | EKVX NSCLC 73.8% | SN12C renal 66% | UO-31 renal 91.8% | TK-10 renal 148% | ACHN renal 81.4% | CAKI-1 renal 73.5% | A498 renal 122% | CCRF-CEM leukemia 76.5% | MOLT-4 leukemia 71.8%

CCCC[n+]1ccc(SCC(=O)n2ccc3ccccc32)c2ccccc21
inactive: SK-MEL-2 melanoma 99.9% | EKVX NSCLC 88.1% | SN12C renal 96.5% | UO-31 renal 76.5% | TK-10 renal 141% | ACHN renal 104% | CAKI-1 renal 81.9% | A498 renal 111% | CCRF-CEM leukemia 87.3% | MOLT-4 leukemia 83.1%

O=c1c2cc(-c3ccc(F)cc3F)ccc2n(Nc2ccccc2)c(=O)n1-c1cccc(C(F)(F)F)c1
active: SK-MEL-2 melanoma -11.2% | EKVX NSCLC 6.49% | SN12C renal 3.98% | UO-31 renal 4.59% | ACHN renal 2.25% | CAKI-1 renal -10.6% | A498 renal -18.1% | MOLT-4 leukemia 6.73%
inactive: TK-10 renal 11.3% | CCRF-CEM leukemia 15.5%

CCc1cc2c(cc1Cl)nc1c(=O)[nH]c(=O)nc-1n2CCOCC(C)C
inactive: SK-MEL-2 melanoma 80.1% | EKVX NSCLC 68.1% | SN12C renal 57.4% | UO-31 renal 57.1% | TK-10 renal 176% | ACHN renal 60% | CAKI-1 renal 67.7% | A498 renal 76.4% | CCRF-CEM leukemia 77.6% | MOLT-4 leukemia 64.1%

CCOc1cccc(/C(N)=N/C(N)=N/c2nc3ccccc3s2)c1
inactive: SK-MEL-2 melanoma 117% | EKVX NSCLC 73.3% | SN12C renal 53.1% | UO-31 renal 38.4% | TK-10 renal 135% | ACHN renal 48.7% | CAKI-1 renal 62.4% | A498 renal 115% | CCRF-CEM leukemia 55.8% | MOLT-4 leukemia 62.4%

CC1=C(C)C(=O)C(Nc2cccc(C(F)(F)F)c2)=C(Br)C1=O
active: CCRF-CEM leukemia -0.578% | MOLT-4 leukemia -6.02%
inactive: SK-MEL-2 melanoma 104% | EKVX NSCLC 72.9% | SN12C renal 97.1% | UO-31 renal 79.1% | TK-10 renal 157% | ACHN renal 72.3% | CAKI-1 renal 94.3% | A498 renal 86.4%

O=C(N/N=C\c1ccc([N+](=O)[O-])cc1)c1ccc2nc(-c3ccc(Br)cc3)[nH]c2c1
inactive: SK-MEL-2 melanoma 51.9% | EKVX NSCLC 45.4% | SN12C renal 16.9% | UO-31 renal 41.6% | TK-10 renal 64.6% | ACHN renal 34.1% | CAKI-1 renal 34.8% | A498 renal 21.4% | CCRF-CEM leukemia 10.6%
active: MOLT-4 leukemia 5.71%

CN1CCN(CCNc2nc(-c3cccc(NS(=O)(=O)c4cccc5c(N(C)C)cccc45)c3)cs2)CC1
inactive: SK-MEL-2 melanoma 103% | EKVX NSCLC 50% | SN12C renal 58.9% | UO-31 renal 56.8% | TK-10 renal 90.7% | ACHN renal 72.5% | CAKI-1 renal 58.6% | A498 renal 67.5% | CCRF-CEM leukemia 60.1% | MOLT-4 leukemia 44.6%

O=C(CCCCCCNC(=O)C(O)(O)C(F)(F)F)Nc1ncc(-c2ccc(Br)cc2)s1
active: SK-MEL-2 melanoma -27.3% | SN12C renal 0.547% | UO-31 renal -26.1% | TK-10 renal -20.2% | ACHN renal -32.1% | CAKI-1 renal -32.8% | A498 renal -41.2% | MOLT-4 leukemia 4.21%
inactive: EKVX NSCLC 21.5% | CCRF-CEM leukemia 18.4%
